Laboratory results: PubChem BioAssay AID1845227 (National Center for Advancing Translational Sciences (NCATS), 2023)
Records with an inconclusive call do not appear. Entries that show only a call come without a potency. The source made the active and inactive calls. The call rests on the fitted dose curve; in most records, active means well fitted inhibition curve with a large enough effect; inconclusive means small, poorly fitted or top-dose-only effect; inactive means no such curve, though single readings can be large or run the other way.

molecular target: Luciferin 4-monooxygenase (Photinus pyralis) (UniProt P08659); assay: Confirmatory firefly luciferase (FLuc) qHTS assay for identification of artifact compounds; conditions: purified FLuc enzyme, luminescence, 5 min; series mostly up to 38.9 µM
In short: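 Compounds were preincubated 15 min at room temperature with 10 uM D-luciferin and 10 uM ATP in Tris acetate pH 7.6. 10 nM Photinus pyralis luciferase was then added, and luminescence was read after 5 min.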
Potency means the concentration at half of the fitted maximal effect.

Row | SMILES | Potency | activity change, negative = inhibition
1 | Cc1cccc(NC(=O)COC(=O)CCCC2=NS(=O)(=O)c3ccccc3N2)c1 | inactive | –
2 | CCCOc1ccc(C(=O)Nc2ccc3oc(-c4ccncc4)nc3c2)cc1 | inactive | –
3 | Cc1ccc2nc(-c3cccs3)c(Nc3ccccc3)n2c1 | inactive | –
4 | CC(C)(C)OC(=O)N1CCC[C@H]1C(=O)N1CCC(C(=O)N[C@H](Cc2ccccc2)C(=O)NCc2ccc(F)cc2)CC1 | inactive | –
5 | CC(=O)Nc1oc(-c2cccc3ccccc23)nc1C#N | inactive | –
6 | CCOc1ccc2c(c1)C(C)=CC(C)(C)N2 | inactive | –
7 | O=C(O)CCCC/C=C\C[C@@H](O)/C=C/C=C/C=C\[C@@H](O)CCCC(=O)O | – | -5.27% [at 0.322 µM] (inactive)
8 | C=CCNc1nnc(-c2cccc3ccccc23)o1 | inactive | –
9 | O=S(=O)(c1ccc2c(c1)OCCO2)N1CCN(S(=O)(=O)c2c(F)cccc2F)CC1 | inactive | –
10 | C[C@@H]1O[C@H](O[C@@H]2C(O)[C@H](O)[C@@H](CO)O[C@H]2Oc2cc(O)c3c(=O)cc(-c4ccc(O)cc4)oc3c2)[C@H](O)[C@H](O)[C@H]1O (stereo partly drawn) | inactive | –
11 | COc1ccc(-c2nnc3n2N=C(c2cc(OC)ccc2OC)CS3)c(OC)c1 | inactive | –
12 | O=C(Nc1ccc(Oc2ccccc2)cc1)Nc1nnc(-c2ccncc2)s1 | inactive | –
13 | COc1ccc2cc3cc(C(=O)N4CCN(c5ccccc5F)CC4)oc3nc2c1 | inactive | –
14 | COc1cccc(C2c3c(ncn(-c4cccc(C#N)c4)c3=N)Oc3ccc4ccccc4c32)c1 (stereo not drawn) | inactive | –
15 | Cc1ccc(Nc2c(-c3ccsc3)nc3cccc(C)n23)cc1 | inactive | –
16 | CCCCN(C)CCCNC(=O)CN1C(=O)COc2ccc(S(=O)(=O)N3CCC(C)CC3)cc21 | inactive | –
17 | CCOC(=O)c1ccc(N2C(=O)c3n[nH]c(-c4ccco4)c3C2c2ccc(C)cc2)cc1 (stereo not drawn) | inactive | –

Row | SMILES | Potency | activity change, negative = inhibition
18 | O=C(Nc1ccccc1-c1nc2ccccc2s1)c1cc(Cl)cc(Cl)c1 | inactive | –
19 | Cc1cccc(-c2noc(-c3cc(C(C)C)[nH]n3)n2)c1 | 6.12 µM (active) | –
20 | Cc1cc(NC(=O)c2cccnc2)cc(-c2nc3cc(Cl)ccc3o2)c1O | inactive | –
21 | COc1ccc(CNC(=O)c2ccc(NC(=O)N3CCCCc4ccccc43)cc2)cc1 | inactive | –
22 | Cc1ccc(C2C=C(c3ccccc3)Nc3nc(NS(=O)(=O)c4ccccc4)nn32)cc1 (stereo not drawn) | inactive | –
23 | CCCCN(CCCNC(=O)c1cc(Nc2ccc(OC)c(OC)c2)nc2ccccc12)Cc1ccccc1 | inactive | –
24 | O=c1oc2ccc(Br)cc2cc1-c1csc(-c2ccc(Cl)cc2)n1 | inactive | –
25 | CC(NC(=O)CSc1nc(-c2ccccc2F)nc2cc(=O)[nH]n12)c1nc2ccccc2n1C (stereo not drawn) | inactive | –
26 | Cc1cc(C)n2ncc(C(=O)Nc3ccc(-c4cn[nH]c4)cc3)c2n1 | inactive | –
27 | COc1ccc(Cn2c(CNS(=O)(=O)c3ccc(Cl)s3)nc3cccnc32)cc1 | inactive | –
28 | Clc1ccc(-c2noc3ncnc(N4CCCCC4)c23)cc1 | inactive | –
29 | CNc1cccc(S(=O)(=O)N2CCCN(S(=O)(=O)c3ccc4c(c3)OCCO4)CC2)c1 | inactive | –
30 | Cc1ccc(CN(C(=O)COc2ccc([N+](=O)[O-])cc2)c2ccccn2)cc1 | inactive | –
31 | COc1cccc(NC(=O)CSc2nc3cc(OC)c(OC)cc3c3nc(-c4ccccc4)nn23)c1 | inactive | –
32 | COc1ccc(C(=O)Nc2noc3ccccc23)cc1 | 0.864 µM (active) | –
33 | O=c1cc(-c2ccc(O)cc2)oc2cc(O[C@@H]3O[C@H](CO)[C@H](O)[C@H](O)[C@H]3O)cc(O)c12 | inactive | –
